# In PubChem BioAssay AID1376 (SRMLSC, 2008):
# In all, about 220,000 compounds went through this assay and about 530 (0.24%) were called active. This excerpt belongs to a sample that is enriched for actives. Results with a measured potency or affinity are listed apart. Values without a mark were called inactive. Rule as the data show it: active = inhibition above about 13%; inconclusive = no clear call, values can overlap the other calls; inactive = below that.
# Target: Bifunctional protein GlmU (Mycobacterium tuberculosis (strain ATCC 25618 / H37Rv)) (UniProt P9WMN3)
# Sequence (P9WMN3 whole entry, looked up): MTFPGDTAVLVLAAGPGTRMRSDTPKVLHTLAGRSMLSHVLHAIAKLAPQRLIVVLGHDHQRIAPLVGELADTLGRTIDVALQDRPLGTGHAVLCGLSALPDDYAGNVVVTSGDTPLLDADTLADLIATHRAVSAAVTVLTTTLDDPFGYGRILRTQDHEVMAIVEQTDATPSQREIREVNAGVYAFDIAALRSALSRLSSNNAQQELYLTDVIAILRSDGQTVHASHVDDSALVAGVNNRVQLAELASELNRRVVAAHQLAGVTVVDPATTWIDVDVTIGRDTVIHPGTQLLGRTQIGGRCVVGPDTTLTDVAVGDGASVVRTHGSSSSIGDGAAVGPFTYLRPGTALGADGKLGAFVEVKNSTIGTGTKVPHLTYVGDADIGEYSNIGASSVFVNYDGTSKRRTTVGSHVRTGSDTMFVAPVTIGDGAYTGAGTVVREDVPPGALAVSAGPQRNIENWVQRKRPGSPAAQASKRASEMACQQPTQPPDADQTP
# Experiment: inhibition of mycobacterial GlmU enzyme – biochemical, glucosamine-1-phosphate acetyltransferase (AID 1376);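 also: 0% = complete reaction with vehicle and 100% = reaction without substrate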
# Details: M. tuberculosis GlmU acetyltransferase enzyme assay; active compounds read high;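 tested at 30 µM in the primary screen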
row,Structure (SMILES),inhibition
1,Cc1noc(NS(=O)(=O)c2ccc(N/C=C/C(=O)c3ccc(F)cc3)cc2)c1C,3.6%
2,Cc1nc(S/C(=C/c2ccc(-c3ccc(Cl)cc3)o2)C(=O)O)n[nH]1,-0.27%
3,Clc1nssc1=Nc1ccccc1,14.6% (active)
4,COc1ccc(C=C2C(=O)c3ccccc3C2=O)cc1O,9.53%
5,COc1ccc(C(=O)Nc2ccc(N3CCCC3)cc2)cc1,13.4% (active)
6,Cc1cc(C)c2c(=O)n(CC(=O)NC3CCCC3)sc2n1,15% (active)
7,O=C(/C=C/NNC(=O)c1ccc(Br)cc1)c1ccccc1,-0.31%
8,CCOc1cccc(CNCc2ccc(C(=O)O)cc2)c1,-1.27%
9,CCN(CC)c1ccc(/C=N/N2CCN(Cc3ccccc3Cl)CC2)c(O)c1,14.1% (active)
10,Cc1ccc(C2=CSC3=NS(=O)(=O)CCN23)cc1,-2.55%
11,COC(=O)c1cc(O)cc(OC)c1C(=O)c1c(O)cc(C)cc1O,0%
12,COc1cccc(C(=O)Cn2c(=N)n(C)c3ccccc32)c1,13% (active)
13,COc1ccc(C)cc1S(=O)(=O)Nc1ccc2c(c1)OCO2,3.25%
14,O=C1CC(=O)N(c2cccc(F)c2)N1,8.59%
15,Cc1cc(NC(=O)CCCn2nc([N+](=O)[O-])cc2C)no1,0.02%
16,O=C1NC(=O)N(Cc2ccccc2Cl)C(=O)/C1=C/c1cccs1,1.69%
17,COc1cccc(Nc2ccccc2C(=O)O)c1,-2.96%
18,COc1cccc(OC)c1C(=O)N1CCN(Cc2ccccc2C(F)(F)F)CC1,3.68%
19,O=C1C2C(c3ccccc3)=NN(c3ccccc3)C2C(=O)N1c1ccccc1 (stereo not drawn),0.94%
20,COc1ccc(-c2cc3nc(-c4ccccc4)cc(N4CCC5(CC4)OCCO5)n3n2)cc1,5.97%
21,O=C1NC(=O)N(Cc2ccc(F)cc2)C(=O)/C1=C/c1cccs1,-2.44%

row,Structure (SMILES),inhibition
1,O=C(O)c1ccc2c(c1)N(Cc1ccccc1)C(=O)c1ccccc1S2,-0.29%
2,Cc1oc2cc(O)ccc2c(=O)c1-c1cnn(-c2ccccc2)c1,1.72%
3,Cc1ccc(C(=O)O)cc1-c1ccc(/C=C2\SC(=O)N(CC(=O)Nc3ccccc3)C2=O)o1,6.53%
4,COc1ccc(OCCCC(=O)NCCc2nc3ccccc3[nH]2)cc1,5.71%
5,Cc1cccc(-n2c(-c3ccoc3C)n[nH]c2=S)c1,11.9%
6,Clc1ccc(-c2nnc(-c3ccco3)nc2N2CCCCC2)cc1,-2.38%
7,Cc1cccc(OCc2nnc(SCc3cc(=O)n4cc(Br)ccc4n3)o2)c1,7.11%
8,Cn1c(SCC(=O)O)nnc1-c1ccc2ncccc2c1,-1.41%
9,Cn1cccc1/C=C1/C(=O)NC(=O)N(Cc2ccccc2)C1=O,-0.82%
10,O=C(CCc1nc2ccccc2[nH]c1=O)OCc1ccc(S(=O)(=O)N2CCOCC2)cc1,1.61%
11,Oc1cccc(/C=N/N(Cc2ccccc2)c2ccccc2)c1,-0.56%
12,CCOc1ccc(NC(=O)Nc2cc(C(C)C)ccc2C)cc1,14.6% (active)
13,CCOc1ccc(N(CC(=O)NCC2CCCO2)C(=O)CCC(=O)Nc2nccs2)cc1 (stereo not drawn),-0.08%
14,CC(C)(C)c1ccc(/C=N/Nc2cccc(C(=O)O)c2)cc1,-6.54%
15,CCOC(=O)C1Nc2ccc(OC(F)(F)F)cc2C2C=CCC12 (stereo not drawn),1.1%
16,COc1ccc(/C=N/n2c(-c3n[nH]c4c3CCC4)n[nH]c2=S)cc1OC,14.3% (active)
17,CC(=O)N=c1sc2ccccc2n1C,-1.3%
18,COC(=O)CCC(=O)NC(=S)Nc1ccccc1F,-2.07%
19,COc1ccc(NC2(C#N)CCCCC2)cc1,-1.99%
20,CC12CCC(C(=O)NC(c3ccccc3)c3ccccc3)(OC1=O)C2(C)C (stereo not drawn),13.4% (active)
21,CCOc1ccc(N=Nc2c(=O)[nH]n3c(=O)cc(C)[nH]c23)cc1,17.1% (active)

row,Structure (SMILES),inhibition
1,Cc1cccc(Oc2ccc(NC(=O)c3ccccc3C(=O)O)cc2)c1,1.43%
2,Cc1ccc(/C=C2\SC(=S)N(C(Cc3ccccc3)C(=O)O)C2=O)cc1 (stereo not drawn),5.14%
3,O=C1Nc2ccccc2/C1=N/N=C/c1cccc(O)c1,0.15%
4,O=S(=O)(NCc1ccccc1)c1ccc(F)cc1Br,6.02%
5,CC1CCC(NC(=O)c2ccc(/C=C3\Oc4ccccc4N(C)C3=O)cc2)CC1 (stereo not drawn),-2.49%
6,O=C(NCCn1cc(SCC(=O)N2CCOCC2)c2ccccc21)c1c(F)cccc1F,7.41%
7,CCC(=O)NC1=C(NC(C)c2ccccc2)C(=O)c2ccccc2C1=O (stereo not drawn),4.92%
8,Cc1ccc(C)c(C2=CSC3=NS(=O)(=O)CCN23)c1,14.7% (active)
9,COc1ccc(CN2C(=O)NC(=O)/C(=C\c3ccco3)C2=O)cc1,8.39%
10,CC(C)=CC(=O)NCc1c(Cl)cccc1-n1cccc1,23.8% (active)
11,Cc1cc2ccccc2c(=O)n1CC(=O)NCC(=O)N1CCN(c2ccccc2F)CC1,-1.95%
12,COc1ccc(/C=C2\SC(=S)N(C(Cc3ccccc3)C(=O)O)C2=O)cc1 (stereo not drawn),1.51%
13,CN(C)C(=S)NC(C)(C)C,1.31%
14,Cc1ccc(NC(=O)CS(=O)CC(=O)NC2CCN(Cc3ccccc3)CC2)c(C)c1 (stereo not drawn),5.17%
15,O=C(Nc1cccc(-c2csc(Nc3ccc(Cl)cc3)n2)c1)c1cccc(C(F)(F)F)c1,0.14%
16,COC(=O)c1ccc(OCCOc2ccc(C(=O)OC)cc2)cc1,-4.5%
17,Cc1ccc2cc(CN(CCCN3CCOCC3)C(c3nnnn3Cc3ccco3)C(C)C)c(=O)[nH]c2c1C (stereo not drawn),-1.48%
18,O=C(O)c1c2c(nc3ccccc13)/C(=C/c1ccc(O)cc1)CCC2,-1.41%
19,Cc1cc(C)cc(NC(=O)C2CCCC2)c1,9.85%
20,CCCC1=C(C(=O)OCC)C(c2ccco2)C(C#N)=C(N)O1 (stereo not drawn),0.05%
21,O=C(O)c1ccccc1/C=N/NC(=O)C1CCCCC1,1.79%
